# Test results as given in PubChem BioAssay.
# Molecular target: Streptavidin (Streptomyces avidinii) (UniProt P22629)
# Test: streptavidin binders on small-molecule microarray, primary screen, artefact control for SMM compound annotation, biophysical, 635/667 nm fluorescence (AID 1147);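 also: signal reflects streptavidin binding to arrayed compounds as a control protein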
# Settings: streptavidin binding, higher = more signal
# Chain of Streptavidin (Streptomyces avidinii) (P22629 whole entry, looked up): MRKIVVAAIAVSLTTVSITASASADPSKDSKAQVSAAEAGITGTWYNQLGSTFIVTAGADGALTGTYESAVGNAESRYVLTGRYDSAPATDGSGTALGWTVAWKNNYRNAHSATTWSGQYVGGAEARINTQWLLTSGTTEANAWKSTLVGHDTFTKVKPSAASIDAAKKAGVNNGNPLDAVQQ
row,SMILES,composite z-score
1,COCCOC(=O)N1C(=O)[C@@]2(c3ccccc31)[C@H](c1ccc(OCCO)cc1)N1[C@H](c3ccccc3)[C@H](c3ccccc3)OC(=O)[C@H]1[C@@H]2C(=O)N1CCCCCCC1,4.09
2,CCCCCN1CC=CC23O[C@@H]4/C=C\CCC(C)OC(=O)C4[C@H]2C(=O)N(CCCCCCO)[C@@H]3C1=O (stereo not given in full),-0.749
3,COCCOC(=O)N1C(=O)[C@@]2(c3ccccc31)[C@H](c1ccccc1OCCO)N1[C@H](c3ccccc3)[C@H](c3ccccc3)OC(=O)[C@H]1[C@@H]2C(=O)N1CCCCCCC1,3.64
4,C=C[C@@H](OC)[C@H](OC(=O)Nc1ccc(SC)cc1)c1ccc(OCCO)cc1,0.22
5,COC(=O)[C@@]1(Cc2ccc(F)cc2)[C@H]2c3cc(C(=O)N(C)C)n(Cc4c(CO)[nH]cc(C)c4=O)c3C[C@H]2CN1C(=O)c1ccccc1,-0.0278
6,Cc1ccccc1C(O)C1C=CC2C(=O)N(c3ccccc3)C(=O)C2N1Nc1ccc([N+](=O)[O-])cc1 (stereo not given),1.77
7,COc1cc(NN2C(C(O)c3cc(OC)c(OC)c(OC)c3)C=CC3C(=O)N(c4ccccc4)C(=O)C32)cc(OC)c1OC (stereo not given),1.8
8,C=CCC(OC(C)=O)[C@@H]1[C@@H](N(Cc2cccc3ccccc23)C(=O)c2cccc3ccccc23)c2cc(OCCCO)ccc2N1C(=O)c1ccc2ccccc2c1 (stereo not given in full),-0.0629
9,COC(=O)[C@@]1(Cc2ccccc2)[C@H]2c3cc(C(=O)N4CCCC4)n(CCSCCO)c3C[C@H]2CN1C(=O)c1ccccc1,1.15
10,Cc1cccc([C@H]2C[C@H]3C(I)=C[C@@H]2C(=O)[C@]32CO2)c1,-0.0548
11,O=C1C2C=CC(C(O)C=Cc3ccc([N+](=O)[O-])cc3)N(Nc3ccccc3)C2C(=O)N1c1ccccc1 (stereo not given),1.53
12,CC(=O)NCCCC[C@@H]1NC(=O)[C@H]2C[C@@H](C(=O)NCCCCCNC(=O)CS)[C@@H](c3cccc(OCCO)c3)N2C1=O,-0.155
13,C=C[C@H](C)[C@H](OC(=O)Nc1ccc(OC)cc1)c1ccc(OCCO)cc1,-0.911
14,CCOC(=O)C[C@H]1[C@H](OC(=O)c2ccc(C(=O)c3ccccc3)cc2)[C@@H](NC(=O)CC(C)C)c2cc(OCCCO)ccc2N1C(=O)Cc1ccc(OC)cc1,-0.0635
15,Cc1ccccc1C(O)C1C=CC2C(=O)NC(=O)C2N1Nc1ccc(Cl)cc1Cl (stereo not given),0.878
16,COc1cc2c(cc1O)C(c1ccc(CN3CCCC3)cc1)N(C)CC2 (stereo not given),-0.317
17,COc1ccc([Si](C)(C)[C@@H]2[C@@H](CCn3cc([C@H](O)c4ccccc4)nn3)O[C@]3(C(=O)N(Cc4cccc(N5C(=O)c6cccc7cccc5c67)c4)c4ccccc43)[C@H]2C)cc1,-0.0465
18,CC(C)(C)OC(=O)CC[C@]1(C(=O)N2CCCCC2)COC(c2ccc(OCCCO)cc2)=N1,1.36

row,SMILES,composite z-score
1,COCCOC(=O)N1C(=O)[C@@]2(c3cc(C#CC4=CCCCC4)ccc31)[C@H](c1ccc(O)cc1)N1[C@H](c3ccccc3)[C@H](c3ccccc3)OC(=O)[C@H]1[C@@H]2C(=O)NC[C@H](O)c1ccccc1,0.318
2,CN(C)CCCCCCNC(=O)[C@@H]1C[C@@H]2C(=O)N[C@@H](CCCCN)C(=O)N2[C@@H]1c1ccc(O)cc1,2.97
3,Cc1ccc(N2C(=O)c3ccccc3[C@](C)(C(=O)NCc3ccccc3)[C@@H]2c2ccc(CO)cc2)nc1,0.0831
4,C=C[C@@H](C)[C@@H](OC(=O)Nc1ccc(SC)cc1)c1ccc(OCCO)cc1,0.929
5,C=C(/C(=C/C[C@@H](OC(=O)c1ccncc1)c1cccc(OCCO)c1)c1cnc2ccccc2c1)C(C)C,1.62
6,O=c1cccc(-c2ccco2)o1,0.721
7,O=C1C2C=CC(C(O)c3cc(C(F)(F)F)cc(C(F)(F)F)c3)N(Nc3ccccc3F)C2C(=O)N1c1ccccc1 (stereo not given),0.714
8,O=C(N1CCOCC1)[C@@]1(CCS(=O)(=O)c2ccccc2)N=C(c2ccc(OCCCO)cc2)O[C@H]1c1ccccc1,2.39
9,COCCCNC(=O)[C@@]1(Sc2ccc(C)cc2)CC(=O)N(C(C)C)[C@@H]1c1ccc(CO)cc1I,-0.671
10,C=C(C)[C@@H]1CC=C(C(O)C2C=CC3C(=O)N(c4ccccc4)C(=O)C3N2Nc2ccc(C#N)cc2)CC1 (stereo not given in full),1.48
11,C=C(COC)/C(=C/C[C@@H](OC(=O)c1ccncc1)c1ccccc1OCCO)c1cc(C(=O)OC)ccc1OC,-0.409
12,CC(C)C[C@@H]1NC(=O)[C@@H]2C[C@H](C(=O)NCCCCCC[N+](C)(C)C)[C@H](c3cccc(OCCO)c3)N2C1=O,-0.665
13,O=C1C2C=CC(C(O)c3ccco3)N(Nc3ccccc3)C2C(=O)N1c1ccccc1 (stereo not given),-0.511
14,CCOC(=O)C[C@H]1[C@H](OC(=O)c2ccc(-c3ccccc3)cc2)[C@@H](NC(=O)Cc2ccc(OC)cc2)c2cc(OCCCO)ccc2N1C(=O)Cc1ccc(OC)cc1,-0.0417
15,CCOC(=O)C1=CC[C@@H](c2ccccc2)N(S(=O)(=O)c2ccc(C)cc2)[C@H]1c1cccc(OC)c1,0.717
16,CN1C=C(C(=O)OCCS(C)(=O)=O)C(C(=O)OCCS(C)(=O)=O)=CC(c2ccc(CO)cc2)=CC1c1cccs1 (stereo not given),1.42
17,COC(=O)C(CC#Cc1ccc2c(c1)[C@]1(C(=O)N2)[C@H](c2ccc(OCCO)cc2)N2[C@H](c3ccccc3)[C@H](c3ccccc3)OC(=O)[C@H]2[C@@H]1C(=O)N1CCN(c2ncccn2)CC1)C(=O)OC,0.862
